Results taken from PubChem BioAssay (Tox21).
Records with an inconclusive call do not appear. The source made the active and inactive calls. Unless noted, the call rests on the fitted dose curve; in most records, active means well fitted curve in the direction sought with a large enough effect in the repeat runs; inconclusive means weak or mixed curves; inactive means no such curve, though single readings can be large; an effect the other way counts as inactive or inconclusive.

Key:
[1] = qHTS assay for small molecule agonists of the p53 signaling pathway - cell viability (AID 651633; calls by dose curve;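 further: p53RE-bla HCT reporter cells with a stable beta-lactamase p53 reporter; series mostly up to about 83 µM; nearly all actives have a fitted effect of over 30% in size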)
How it was run: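 Viability counter-read: CellTiter-Glo luminescence (30 min, room temperature) in the same p53RE-bla plates. These plates had been exposed to compounds for 16 h at 37 C.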

[2] = qHTS assay for small molecules that induce genotoxicity in human embryonic kidney cells expressing luciferase-tagged ATAD5 - cell viability (AID 651634; calls by dose curve; further: nearly all actives have a fitted effect of over 25% in size)
How it was run: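 HEK293T ATAD5-luc cells, 2,000/well; compound 15.5 hr, 37C/5% CO2; CellTiter-Fluor 30 min, 37C; fluorescence read.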

[3] = qHTS assay for small molecule disruptors of the mitochondrial membrane potential - cell viability (AID 720634; calls by dose curve; further: nearly all actives have a fitted effect of over 20% in size; further: potency means the concentration at half of the fitted maximal effect)
How it was run: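 Luminescence from CellTiter-Glo (ATP content) gave viability in HepG2 cells, read in the same wells as the MMP dye assay after 1 hr compound exposure at 37 C.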

[4] = qHTS assay to test for compound auto fluorescence at 590 nm (red) in HepG2 cells (AID 720674)
How it was run: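 1 hr compound incubation on HepG2 cells, 37 C, 5% CO2; plate read ex 540 nm / em 590 nm; intensities reported as Rose Bengal sodium equivalents.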

[5] = qHTS assay to test for compound auto fluorescence at 460 nm (blue) in HEK293 cells (AID 720678)
How it was run: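 HEK293 cells (2,000/well, medium with 10% dialyzed FBS) attached 4-5 hr, then exposed to compound overnight at 37C, 5% CO2. Blue fluorescence read at 405/460 nm, with triamterene as reference fluorophore.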

[6] = qHTS assay to test for compound auto fluorescence at 590 nm (red) in HEK293 cells (AID 720679)
How it was run: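 HEK293 cells (2,000/well, 10% dialyzed FBS) attached 4-5 hr, then dosed with compound or DMSO and incubated overnight at 37C, 5% CO2. Red fluorescence read at 540/590 nm, Rose Bengal sodium as reference fluorophore.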

[7] = qHTS assay to test for compound auto fluorescence at 535 nm (green) in HEK293 cells (AID 720680)
[8] = qHTS assay to test for compound auto fluorescence at 460 nm (blue) in HEK293 cell free culture (AID 720681)
How it was run: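 Blue fluorescence (Ex 405/Em 460 nm, triamterene-equivalent) was read immediately after pin transfer of compound or DMSO into medium (DMEM, 10% FBS) without cells.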

[9] = qHTS assay to test for compound auto fluorescence at 535 nm (green) in HEK293 cell free culture (AID 720682)
How it was run: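 Fluorescein serves as the green reference fluorophore; each compound's intrinsic emission at 535 nm (excitation 485 nm) is reported as an equivalent amount of that dye, measured in serum-containing DMEM without cells.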

[10] = qHTS assay to test for compound auto fluorescence at 590 nm (red) in HEK293 cell free culture (AID 720683)
How it was run: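 Red-channel autofluorescence of compounds in culture medium (DMEM, 10% FBS), no cells, measured at 540/590 nm. Rose Bengal sodium is the reference fluorophore for equivalence.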

[11] = qHTS assay to test for compound auto fluorescence at 590 nm (red) in HepG2 cell free culture (AID 720684)
How it was run: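 Cell-free; medium MEM + 10% FBS; compound or DMSO added by pintool; read Ex 540/Em 590 nm; Rose Bengal sodium as red reference fluorophore.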

[12] = qHTS assay to test for compound auto fluorescence at 535 nm (green) in HepG2 cell free culture (AID 720686)
[13] = qHTS assay to test for compound auto fluorescence at 460 nm (blue) in HepG2 cells (AID 720687)
How it was run: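 Blue-channel autofluorescence (Ex/Em 405/460 nm, triamterene-equivalent) was measured after 1 hr compound exposure at 37 C, 5% CO2. Cells were HepG2, plated overnight at 37 C in MEM plus 10% FBS.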

[14] = target: Glucocorticoid receptor (Homo sapiens) (UniProt P04150); assay: qHTS assay to identify small molecule antagonists of the glucocorticoid receptor (GR) signaling pathway (AID 720692; active means well fitted inhibition curve with a large enough effect in the signal ratio in the repeat runs, not every such curve was filed as active; the % refers to the signal ratio)
Chain of Glucocorticoid receptor (Homo sapiens) (P04150 whole entry, looked up): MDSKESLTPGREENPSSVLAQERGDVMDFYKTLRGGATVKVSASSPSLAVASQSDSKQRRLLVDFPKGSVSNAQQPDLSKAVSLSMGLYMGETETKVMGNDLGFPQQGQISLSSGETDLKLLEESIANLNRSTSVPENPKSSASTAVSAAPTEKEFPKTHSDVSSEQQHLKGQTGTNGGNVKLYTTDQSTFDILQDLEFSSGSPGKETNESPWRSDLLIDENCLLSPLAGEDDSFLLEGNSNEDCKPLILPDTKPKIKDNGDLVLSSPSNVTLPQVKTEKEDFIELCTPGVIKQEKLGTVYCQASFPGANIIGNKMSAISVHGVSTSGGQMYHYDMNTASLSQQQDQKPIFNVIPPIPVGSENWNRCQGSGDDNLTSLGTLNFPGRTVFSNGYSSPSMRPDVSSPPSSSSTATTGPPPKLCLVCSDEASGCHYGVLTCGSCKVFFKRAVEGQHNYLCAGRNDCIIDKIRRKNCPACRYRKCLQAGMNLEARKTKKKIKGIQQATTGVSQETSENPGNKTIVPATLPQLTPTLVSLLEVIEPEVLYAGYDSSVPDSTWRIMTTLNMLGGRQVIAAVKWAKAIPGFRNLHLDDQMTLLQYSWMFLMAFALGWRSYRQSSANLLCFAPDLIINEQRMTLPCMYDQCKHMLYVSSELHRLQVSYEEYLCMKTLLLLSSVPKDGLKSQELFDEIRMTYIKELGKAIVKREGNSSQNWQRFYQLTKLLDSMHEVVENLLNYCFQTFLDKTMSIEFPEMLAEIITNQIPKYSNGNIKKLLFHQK
How it was run: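 Read-out: beta-lactamase FRET substrate fluorescence, 2 h at room temperature, in HeLa cells stably carrying a GRE-driven bla reporter. Compounds were co-incubated with 5 nM dexamethasone agonist (final) for 18 h at 37 C.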

[15] = qHTS assay for small molecules that induce genotoxicity in human embryonic kidney cells expressing luciferase-tagged ATAD5 (AID 651632); further: nearly all actives have a fitted effect of over 15% in size; further: potency means the concentration at half of the fitted maximal effect
How it was run: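 Luminescence read-out: after 16 hr compound exposure at 37C, ATAD5-luciferase HEK293T cells received Amplite, 30 min RT, then CCD imaging. A rise in signal marks genotoxic stress.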

[16] = qHTS assay for small molecule disruptors of the mitochondrial membrane potential (AID 720635); further: potency means the concentration at half of the fitted maximal effect
How it was run: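 Mitochondrial membrane potential tracked with Mito-MPS dye, red aggregates (ex 540/em 590 nm) against green monomers (ex 490/em 535 nm). Compound treatment 1 hr at 37C, dye 30 min in HepG2.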

[17] = qHTS assay to test for compound auto fluorescence at 535 nm (green) in HepG2 cells (AID 720675)
[18] = qHTS assay to test for compound auto fluorescence at 460 nm (blue) in HepG2 cell free culture (AID 720685)
How it was run: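 Cell-free plates of MEM plus 10% FBS received 23 nL compound or DMSO vehicle; blue-channel (405/460 nm) intensity scored against triamterene as reference fluorophore.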

[19] = target: Glucocorticoid receptor (Homo sapiens) (UniProt P04150); assay: qHTS assay to identify small molecule agonists of the glucocorticoid receptor (GR) signaling pathway (AID 720691; active means well fitted activation curve with a large enough effect in the signal ratio in the repeat runs, not every such curve was filed as active; the % refers to the signal ratio; further: potency means the concentration at half of the fitted maximal effect)
How it was run: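 HeLa GR-bla reporter line; cells pre-incubated 4 h, compound in DMSO 18 h at 37 C; LiveBLAzer B/G FRET substrate 2 h RT; fluorescence intensity read-out.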
On the % scale 0 is the no-effect control and ±100 the full control effect.

CC/C=C\CCO
inactive: Potency [1] | Potency [2] | Potency [3] | outcome [4] | Potency [5] | outcome [6] | outcome [7] | Potency [8] | outcome [9] | outcome [10] | outcome [11] | outcome [12] | outcome [13] | Potency [14]

CCCc1nc(C)c2c(=O)[nH]c(-c3cc(S(=O)(=O)N4CCN(CC)CC4)ccc3OCC)nn12
inactive: Potency [15] | Potency [2] | Potency [3] | Potency [16] | outcome [4] | outcome [17] | Potency [5] | outcome [6] | outcome [7] | Potency [8] | outcome [9] | outcome [10] | outcome [11] | outcome [18] | outcome [12] | outcome [13] | Potency [14]

SCCOCCOCCS
inactive: Potency [15] | Potency [1] | Potency [2] | outcome [4] | outcome [17] | Potency [5] | outcome [6] | outcome [7] | Potency [8] | outcome [9] | outcome [11] | outcome [18] | outcome [12] | outcome [13] | Potency [19] | Potency [14]

O=Cc1ccc(Cl)c([N+](=O)[O-])c1
inactive: Potency [15] | Potency [1] | Potency [2] | outcome [4] | outcome [17] | Potency [5] | outcome [6] | outcome [7] | Potency [8] | outcome [9] | outcome [11] | outcome [18] | outcome [12] | outcome [13]

CC(C)(C)c1ccc(CCC=O)cc1
inactive: Potency [15] | Potency [2] | Potency [3] | Potency [16] | outcome [4] | outcome [17] | Potency [5] | outcome [6] | outcome [7] | Potency [8] | outcome [9] | outcome [10] | outcome [11] | outcome [18] | outcome [12] | Potency [14]

CC(=O)CC/C=C(\C)CC/C=C(\C)CC/C=C(\C)CCC=C(C)C
inactive: Potency [15] | Potency [1] | Potency [2] | Potency [16] | outcome [4] | outcome [17] | outcome [6] | outcome [7] | Potency [8] | outcome [9] | outcome [11] | outcome [18] | outcome [12] | outcome [13]

CC(=O)OCC(=O)[C@@]1(O)CC[C@H]2[C@@H]3CCC4=CC(=O)C=C[C@]4(C)[C@@]3(F)[C@@H](O)C[C@@]21C
active: Potency [19] 0.0129 µM
inactive: Potency [15] | Potency [1] | Potency [2] | fluorescence, relative to Rose Bengal [4] -0.399% [at 18.6 µM] | fluorescence, % of fluorescein control [17] 0.0333% [at 18.6 µM] | fluorescence, % of triamterene [5] 0.0056% [at 18.6 µM] | fluorescence, % of fluorescent control [6] 0.478% [at 18.6 µM] | fluorescence, % of fluorescein [7] -0.0592% [at 18.6 µM] | activity change [9] 0.114% [at 18.6 µM] | fluorescence, % of Rose Bengal [11] -0.0287% [at 18.6 µM] | fluorescence, % of fluorescent control [18] 0.0112% [at 18.6 µM] | fluorescence, % of fluorescein control [12] -0.0779% [at 18.6 µM]

Nc1ccc(C(=O)Oc2ccccc2)c(O)c1
active: Potency [15] 9.44 µM | Potency [16] 29.8 µM
inactive: Potency [1] | Potency [2] | outcome [4] | Potency [5] | outcome [6] | outcome [7] | Potency [8] | outcome [9] | outcome [10] | outcome [11] | outcome [12] | outcome [13] | Potency [14]

Cc1c(-c2cccnc2)c2ccccc2n1CCCCC(=O)O
inactive: Potency [15] | Potency [1] | Potency [2] | outcome [4] | Potency [5] | outcome [6] | outcome [7] | Potency [8] | outcome [9] | outcome [10] | outcome [11] | outcome [12] | outcome [13]

CC(C(=O)O)c1ccc(/C=C2\CCCCC2=O)cc1 (stereo unspecified)
inactive: Potency [1] | Potency [2] | Potency [3] | outcome [4] | outcome [17] | Potency [5] | outcome [6] | outcome [7] | Potency [8] | outcome [9] | outcome [10] | outcome [11] | outcome [18] | outcome [12] | Potency [19] | Potency [14]

CCC(C)C1N=C(C)C(C)S1 (stereo unspecified)
inactive: Potency [1] | Potency [2] | Potency [3] | Potency [16] | outcome [4] | outcome [17] | Potency [5] | outcome [6] | outcome [7] | outcome [9] | outcome [10] | outcome [11] | outcome [18] | outcome [12] | outcome [13] | Potency [19] | Potency [14]

N#Cc1ccc(CC(=O)c2cccc(C(F)(F)F)c2)cc1
active: Potency [3] 48.6 µM
inactive: Potency [1] | Potency [2] | outcome [4] | outcome [17] | outcome [6] | outcome [7] | Potency [8] | outcome [9] | outcome [10] | outcome [11] | outcome [18] | outcome [12] | outcome [13] | Potency [19] | Potency [14]

CCCCC(CC)COCCC#N (stereo unspecified)
inactive: Potency [1] | Potency [2] | Potency [3] | Potency [16] | outcome [4] | outcome [17] | Potency [5] | outcome [6] | outcome [7] | Potency [8] | outcome [9] | outcome [10] | outcome [11] | outcome [18] | outcome [12] | Potency [19] | Potency [14]

OCCc1ccncc1
inactive: Potency [1] | Potency [2] | Potency [3] | outcome [4] | outcome [17] | Potency [5] | outcome [6] | outcome [7] | Potency [8] | outcome [9] | outcome [10] | outcome [11] | outcome [18] | outcome [12] | outcome [13] | Potency [14]

c1ccc(CN(Cc2ccccc2)Cc2ccccc2)cc1
inactive: Potency [2] | outcome [4] | outcome [17] | Potency [5] | outcome [6] | outcome [7] | outcome [9] | outcome [10] | outcome [11] | outcome [18] | outcome [12] | outcome [13] | Potency [19]
active: Potency [16] 30.6 µM

C=CC(=O)OCCCCCCCCCC
inactive: Potency [1] | Potency [2] | Potency [3] | Potency [16] | outcome [4] | outcome [17] | Potency [5] | outcome [6] | outcome [7] | Potency [8] | outcome [9] | outcome [11] | outcome [18] | outcome [12] | outcome [13] | Potency [19] | Potency [14]

O=c1[nH]nc(-c2ccc([N+](=O)[O-])o2)o1
active: Potency [16] 43.3 µM
inactive: Potency [15] | Potency [1] | outcome [4] | outcome [17] | Potency [5] | outcome [6] | outcome [7] | Potency [8] | outcome [9] | outcome [10] | outcome [11] | outcome [18] | outcome [12] | outcome [13] | Potency [19] | Potency [14]

Clc1nc2ccccc2nc1Cl
inactive: Potency [15] | Potency [1] | Potency [2] | Potency [3] | outcome [4] | Potency [5] | outcome [6] | outcome [7] | outcome [9] | outcome [10] | outcome [11] | outcome [18] | outcome [12] | outcome [13] | Potency [19] | Potency [14]

c1ccc(-c2ccc(-c3ccccc3)cc2)cc1
inactive: Potency [1] | Potency [2] | Potency [3] | fluorescence, relative to Rose Bengal [4] -0.399% [at 18.6 µM] | fluorescence, % of fluorescent control [6] 0.554% [at 18.6 µM] | fluorescence, % of fluorescein [7] 0.0075% [at 18.6 µM] | fluorescence, % of fluorescent control [8] -0.0624% [at 18.6 µM] | activity change [9] -0.0551% [at 18.6 µM] | fluorescence, % of Rose Bengal [11] -0.0264% [at 18.6 µM] | fluorescence, % of fluorescent control [18] 0.0163% [at 18.6 µM] | fluorescence, % of fluorescein control [12] -0.0394% [at 18.6 µM] | fluorescence, % of fluorescent control [13] -0.024% [at 18.6 µM] | Potency [19] | Potency [14]

Nc1ccccc1Nc1ccccc1
inactive: Potency [15] | Potency [3] | outcome [4] | outcome [17] | Potency [5] | outcome [6] | outcome [7] | Potency [8] | outcome [9] | outcome [10] | outcome [11] | outcome [18] | outcome [12] | outcome [13]
